# Bioassay records from PubChem.
# IDH1 R132H inh = inhibitors of human mutant IDH1 R132H. AID 602179. IDH1-R132H enzyme, NADPH consumption, diaphorase/resazurin fluorescence. 390,000 tested, 0.093% active. O75874. Potency, µM (doses to about 76.6 µM), for inactives: top-dose activity change, negative = inhibition, usual class: inhibitors; further: on the % scale 0 is the no-effect control and ±100 the full control effect; nearly all actives have a fitted effect of over 65% in size
# Target sequence (O75874 whole entry R132H, stated change not applied): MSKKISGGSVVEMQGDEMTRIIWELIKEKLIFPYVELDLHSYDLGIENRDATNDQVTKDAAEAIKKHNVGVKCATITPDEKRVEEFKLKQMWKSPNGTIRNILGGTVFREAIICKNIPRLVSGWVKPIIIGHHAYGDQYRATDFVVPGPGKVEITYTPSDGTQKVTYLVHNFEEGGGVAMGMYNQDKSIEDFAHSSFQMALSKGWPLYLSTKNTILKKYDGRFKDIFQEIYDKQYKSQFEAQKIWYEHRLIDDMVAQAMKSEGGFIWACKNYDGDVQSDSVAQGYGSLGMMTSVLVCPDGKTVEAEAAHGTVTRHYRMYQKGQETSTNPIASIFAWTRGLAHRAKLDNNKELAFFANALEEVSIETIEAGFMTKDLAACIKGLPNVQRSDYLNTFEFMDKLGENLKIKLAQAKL
#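 IDH1-R132H (0.5 ug/mL) preincubated 30 min with compound, then NADPH (0.016 mM) and alpha-KG (2 mM) added; 80 min at RT, pH 7.5. Remaining NADPH coupled via diaphorase/resazurin to fluorescence (540/590 nm); concentration-response curves normalized to no-enzyme control.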
# ELG1 repair inh = ELG1-dependent DNA repair inhibition | HEK293T ELG1-luciferase reporter, luminescence, 16 h; DNA damage induced by 5-fluorouridine | AID 504467 | Potency, µM (doses to about 46.1 µM), for the others: top-dose activity change, negative = inhibition, hits mostly inhibitors | 330,000 tested, 2.3% active; further: on the % scale 0 is the no-effect control and ±100 the full control effect; nearly all actives have a fitted effect of over 55% in size
#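 DMSO vehicle served as the neutral condition. Each well held 2,000 cells given 5-fluorouridine plus compound; after 16 hr at 37 °C/5% CO2, ONE-Glo was added and luciferase measured 30 min later.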
# Nrf2 activator = activators of Nrf2 (ARE) signaling; AREc32 ARE-luciferase reporter (MCF7-derived line), luminescence, 24 h; Potency, µM (highest dose often 46.1 µM), for the others: at the highest dose activation, usual class: activators; 410,000 tested, 0.31% active; further: % of control where 0% means no effect; nearly all actives have a fitted effect of over 65% in size
#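 ARE activation measured as luciferase luminescence (Steady-Glo, 30 min RT) in AREc32_Fluc cells after 24 hr compound exposure at 37 deg C, 5% CO2; cells seeded overnight at 1000/well in OPTI-MEM, 5% FBS.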
# A549 viability = counter-screen for Nrf2 inhibitors: cytotoxicity in A549 cells; A549 ARE-Fluc cells, CellTiter-Fluor viability, 18-24 h; Potency, µM (doses to about 46 µM), for the others: at the top dose activity change, negative = cytotoxicity, hits mostly inhibitors; 390,000 tested, 0.16% active; further: on the % scale 0 is the no-effect control and ±100 the full control effect
#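 Cytotoxicity counterscreen: CellTiter-Fluor fluorescence was measured in A549 ARE_Fluc cells after 18-24 h of compound exposure in a concentration series. The subsequent BugLite luminescent read reports ARE-luciferase activity.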
# Nrf2 inh = inhibitors of Nrf2 signaling | A549 ARE-Fluc reporter, luciferase luminescence, 18-24 h | Potency, µM (top dose mostly 46 µM), for inactives: at the top dose activity change, negative = inhibition, actives largely listed as inhibitors | 360,000 tested, 2.1% active | AID 504444; further: on the % scale 0 is the no-effect control and ±100 the full control effect; nearly all actives have a fitted effect of over 60% in size
#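 Concentration-response testing used A549 ARE_Fluc cells at 5000 cells/well. Following an 18-24 h compound incubation, viability was read by fluorescence (Ex 405/Em 525) and luciferase output by luminescence.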
# * marks the source's active call; other numbers are inactive results; ? = inconclusive; . = no result shown; [ ] = remark or other dose. The list is not random: actives were taken first. Their share in the collection is about 3.8%. The call rests on the fitted dose curve; in most records, active means well fitted curve in the direction sought with a large enough effect; inconclusive means small, poorly fitted or top-dose-only effect, or another doubt; inactive means no such curve, though single readings can be large; an effect the other way counts as inactive or inconclusive. Potency means the concentration at half of the fitted maximal effect.
SMILES,IDH1 R132H inh,ELG1 repair inh,Nrf2 activator,A549 viability,Nrf2 inh
CCN(CC)S(=O)(=O)c1ccc(Cl)c(NC(=O)COC(=O)c2ccc(O)cc2)c1,-4%,?,4%,-2%,1%
COc1ccc2nc(NC(=O)CN(c3ccc(C)cc3)S(=O)(=O)c3c(C)nn(C)c3C)sc2c1,-9%,23µM*,-1%,?,?
CCOC(=O)c1ccc(NC(=O)CN2C(=O)CC(c3ccc(C)c(C)c3)=Nc3ccccc32)cc1,0%,.,5%,-6%,?
Clc1ccc(N2CCN(c3ccnc(Cl)n3)CC2)cc1,4%,.,0%,-7%,16µM*
Cc1sc2ncnc(NCC3CCCO3)c2c1C (stereo not drawn),2%,?,0%,-12%,21µM*
C=C(C)COc1ccc(-c2[nH]ncc2-c2ccc(OC)c(OC)c2)c(O)c1,1%,21µM*,2%,-5%,-8%
CCOC(=O)c1ccc(N2C(=O)c3[nH]nc(-c4ccc(C)cc4)c3C2c2ccc(O)c(OCC)c2)cc1 (stereo not drawn),-12%,.,13%,-10%,21µM*
O=C(NC(=S)Nc1nc2c(s1)CCCC2)c1ccccc1,7%,?,2.5µM*,-12%,?
COc1ccc2oc(=O)cc(CN3CCN(C(=O)c4ccccc4F)CC3)c2c1,5%,.,4%,-1%,-2%
Cc1cc(C)cc(NC(=O)C2CCN(c3nc4ccccc4nc3C(F)(F)F)CC2)c1,0%,.,0%,-1%,?
CCOC(=O)N1CCN(C(=O)COc2cccc3c2CCN(Cc2ccccc2C)C3=O)CC1,7%,?,1%,9%,-29%
CCOc1ccccc1CNC(=O)c1oc2c(c1C)-c1[nH]ncc1CC2,-10%,.,3%,-1%,?
COC(=O)CCSc1nc(N2CCOCC2)c2c(c1C#N)CC(C)(C)OC2,7%,?,0%,1%,?
COc1ccc(-c2nc(NC(=O)Cn3ccc(C(F)(F)F)n3)sc2C)cc1,0%,?,2%,?,21µM*
N#CCOc1coc(CN2CCN(c3ccccc3)CC2)cc1=O,10%,?,-1%,4%,27%
Cc1ccc(C(=O)Nc2cc3cc(Cl)ccc3oc2=O)cc1,32%,.,?,0%,?
COc1ccc(S(=O)(=O)Nc2ccc(N3CCOCC3)cc2)cc1,-8%,-6%,-1%,8%,?
CC[n+]1c(/C=C/C=C/N(C(C)=O)c2ccccc2)sc2cc(OC)ccc21,-6%,-10%,10%,15µM*,-11%
O=c1cc(C(F)(F)F)[nH]c2c(C(F)(F)F)cccc12,-6%,-10%,0%,?,18µM*
CN(C)c1nc2c(N)ncnc2n1[C@H]1O[C@@H](CO)[C@H](O)[C@@H]1O,13%,-8%,0%,-9%,-10%
COc1ccccc1NC(=O)Cn1c(=O)c(CNc2ccccc2)cc2cc(OC)c(OC)cc21,-13%,.,-1%,7%,-1%
Cc1c(C)n(Cc2ccccc2)c2ncnc(NN)c12,-6%,-6%,0%,-17%,26µM*
CCOc1ccc(N(CC(=O)N2CCN(C(=O)CN(c3ccc(OCC)cc3)S(C)(=O)=O)CC2)S(C)(=O)=O)cc1,9%,-5%,1%,-2%,5%
O=C(Nc1ccn(Cc2c(F)c(F)c(F)c(F)c2F)n1)c1cccc(Cn2cc([N+](=O)[O-])cn2)c1,-1%,?,8%,-19%,18µM*
Cc1cc(N/C=C/C(=O)c2ccccc2)ccc1Br,5%,?,5.6µM*,-4%,?
COC1=C(Nc2ccc(C)cc2)C(=O)c2ccccc2C1=O,-4%,?,1%,?,16µM*
Nc1nc(-c2cccnc2)nc2sc3c(c12)CCCC3,6%,?,8%,1%,?
CCOc1ccc(NC(=O)CN(C)C(=O)c2cccc3ccccc23)cc1OCC,6%,2%,-1%,-3%,3%
COc1cc(Cl)cc(C(c2c(C(=O)O)[nH]c3ccccc23)c2c(C(=O)O)[nH]c3ccccc23)c1O,-4%,1%,0%,1%,?
CCc1cc2c(-c3ccccc3)cc(=O)oc2cc1OC(C)C(C)=O (stereo not drawn),3%,?,6%,0%,6.5µM*
